Bioassay records (PubChem BioAssay)
In the library only some 3.1% were active in any assay of this set; here they are far more common.
Tau fluor cs = counter-screen for tau fibril formation inhibitors. tau K18 P301L Alexa594 fluorescence, heparin fibrillization. Potency, µM (highest dose often 57.7 µM), inactives show at the top dose activity change, negative = decrease. actives 0.93% (n = 280,000); note: nearly all actives have a fitted effect of over 55% in size
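Human K18 P301L tau (15 uM unlabeled plus 0.24 uM Alexa 594-labeled, final) in 100 mM sodium acetate pH 7 was mixed with compound and 20 uM heparin and incubated 6 hr at 37 C.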
Tau FP inhib = tau fibrillization inhibition (FP); P10636; K18 P301L tau heparin fibrillization, Alexa594 FP, 6 h; Potency, µM (highest dose often 57.7 µM), without a hit: at the top dose activity, negative = inhibition, hits mostly inhibitors; actives 0.39% (n = 280,000); note: nearly all actives have a fitted effect of over 55% in size
Target sequence (P10636 561-689 P618L limits assumed): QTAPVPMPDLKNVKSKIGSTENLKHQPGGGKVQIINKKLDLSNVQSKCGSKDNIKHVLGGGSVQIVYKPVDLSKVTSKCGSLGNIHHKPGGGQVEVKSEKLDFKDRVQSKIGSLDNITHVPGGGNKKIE
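K18 P301L tau (15 uM unlabeled/0.24 uM Alexa 594-labeled, final) + compound + heparin 20 uM final; 100 mM NaOAc pH 7; 6 hr 37 C; ThT 30 uM final added, 1 hr RT; FP ex 555/em 632 nm.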
TRb-SRC2 inh = TRbeta-SRC2 interaction inhibition. AID 1469. Potency, µM (doses to about 106 µM), for inactives: top-dose activity change, negative = inhibition, usual class: inhibitors. TRbeta-SRC2 peptide binding, fluorescence polarization; receptor liganded with 1 µM T3. actives 0.065% (n = 280,000). P10828;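 note: plate controls were bound peptide for no effect and peptide without receptor for full effect; nearly all actives have a fitted effect of over 50% in size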
Target sequence (P10828 whole entry, looked up): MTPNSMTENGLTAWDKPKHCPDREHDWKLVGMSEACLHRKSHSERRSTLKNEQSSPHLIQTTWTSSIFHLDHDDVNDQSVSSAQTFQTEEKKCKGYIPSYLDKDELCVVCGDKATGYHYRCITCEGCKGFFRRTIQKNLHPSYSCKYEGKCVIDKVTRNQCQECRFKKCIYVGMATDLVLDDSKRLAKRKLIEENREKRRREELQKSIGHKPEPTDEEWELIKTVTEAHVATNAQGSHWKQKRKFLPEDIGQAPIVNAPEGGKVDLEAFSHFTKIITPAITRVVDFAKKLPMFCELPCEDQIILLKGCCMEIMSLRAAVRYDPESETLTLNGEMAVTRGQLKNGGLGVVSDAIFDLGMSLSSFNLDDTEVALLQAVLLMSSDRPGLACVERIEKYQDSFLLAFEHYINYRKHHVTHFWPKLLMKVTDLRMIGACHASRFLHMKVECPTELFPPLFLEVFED
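Decrease in fluorescence polarization of 20 nM Texas Red SRC2 coactivator peptide flagged inhibition of its binding to 0.6 uM TRb LBD; 1 uM T3 included, incubation 5 hr, ex 555/em 632 nm.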
TexasRed fluor = Texas Red fluorescence interference in TRb-SRC2 counter-screen; TRb/SRC2 Texas Red total fluorescence interference; Potency, µM (series often up to 106 µM), for the others: at the highest dose fluorescence change, negative = quenching; actives 0.29% (n = 280,000); AID 1479; active = well fitted curve in either direction with a large enough effect; inconclusive = small, poorly fitted or top-dose-only effect
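Flags fluorescent or light-absorbing compounds by total fluorescence, S + 2P, at 555 nm excitation and 632 nm emission. Mixture: 20 nM Texas Red SRC2 peptide, 0.6 uM human TRb LBD, 1 uM T3, 5% DMSO; compound exposure 5 h at ambient temperature.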
Tau fibril ThT = inhibitors of human tau fibril formation, thioflavin T binding | actives 2.1% (n = 270,000) | AID 1460 | recombinant tau K18 P301L, heparin-induced fibrillization, ThT fluorescence | Potency, µM (series often up to 57.4 µM), without a hit: top-dose activity, negative = inhibition, most hits filed as inhibitors; note: nearly all actives have a fitted effect of over 55% in size
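Using a mix of unlabeled (15 uM) and Alexa 594-labeled (0.24 uM) tau K18 P301L, heparin-triggered fibrillization over 6 hr at 37 C was scored by ThT fluorescence.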
The depositor's hits bear a star; ? = inconclusive; / = no result shown; ! = not confirmed by another sample; [ ] = dose if it differs, or a comment. Unless noted, calls come from the whole dose curve; as a rule, active = well fitted curve in the direction sought with a large enough effect; inconclusive = small, poorly fitted or top-dose-only effect, or another doubt; inactive = no such curve, though single readings can be large; an effect the other way counts as inactive or inconclusive. Unless noted, % is set by controls: 0 for no effect and ±100 for the full control effect; potency is the fitted concentration of half-maximal effect.

SMILES	Tau fluor cs	Tau FP inhib	TRb-SRC2 inh	TexasRed fluor	Tau fibril ThT
O=C(NCc1cccs1)c1ccc([N+](=O)[O-])cc1	-9.5%	10.2%	?	0.1µM*[quencher]	-12.0%
COC/C=C/C1=CC2=CC(=O)C(C)(OC(=O)c3cccs3)C(=O)C2=CO1 (stereo not given)	-9.8%	-2.3%	7.8%	-1.6%	-13.3%
O=[N+]([O-])c1ccc(-c2ccc(/C=N/c3c(-c4ccco4)nc4ccccn34)o2)c(Cl)c1	-27.5%	-5.7%	-3.6%	1.4%	2µM*
COc1cc(C2CC(=O)N(c3ccc(C)c(Cl)c3)C3=C2C(=O)OC3)cc(OC)c1OC (stereo not given)	-11.9%	-1.2%	-1.8%	-28.9%	-9.4%
CCOC(=O)C1=C(C)N=c2s/c(=C/c3ccco3)c(=O)n2C1c1cccc(OC)c1 (stereo not given)	-22.9%	?	-2.7%	-4.1%	14.1µM*
CCn1c2ccccc2c2cc(NC(=O)COC(=O)c3cc(S(N)(=O)=O)c(Cl)cc3Cl)ccc21	8.91µM*[quencher]	6.5%	-0.7%	-3.8%	?
COC(=O)C1=C(C)NC(C)=C(C(=O)OCCSc2ccccc2)[C@@H]1C	15.8µM*[quencher]	9.7%	9.5%	-0.1%	-18.6%
CC(C)c1cnc2c(c1SCC(=O)Nc1ccc(OC(F)(F)F)cc1)c(=O)n(C)c(=O)n2C	-27.1%	?	-0.8%	-2.7%	2.0%
COc1ccc(NC(=O)c2c(NCc3cccc(OC)c3)sc3c2CCC3)cc1	-22.0%	-4.5%	3.8%	0.0%	?
Cc1cc2cc(CNS(=O)(=O)c3ccc4ccccc4c3)ccc2n1C	5.8%	-12.0%	44.7µM*	44.7µM*[fluorescent]	?
Cc1ccc([C@@H]2C3COCC=C3C(C#N)=C(N)C2(C#N)C#N)o1 (stereo not given in full)	-15.9%	?	-28.9%	19.0%	25.1µM*
CC(C)NC(=O)c1ccc(-n2c(-c3ccccc3)cc3c2CCCCC3)cc1	?	12.6µM*	1.1%	0.6%	8.7%
CCc1ccc(NC2CC(=O)N(CCc3ccc(OC)c(OC)c3)C2=O)cc1 (stereo not given)	-6.5%	10.7%	-5.2%	-5.6%	-10.0%
Cc1ccc(C)c(Nc2nnc(-c3ccc(C)c(S(=O)(=O)NCC4CCCO4)c3)c3ccccc23)c1 (stereo not given)	-7.9%	-0.1%	8.1%	1.8%	-8.8%
Cn1sc(=O)n(Cc2ccccc2)c1=O	/	/	-0.2%	2.3%	/
CC[C@@H]1C(c2ccc(F)cc2)=NN(c2ccc(Br)cc2)[C@H]1C(=O)N1CCOC1=O	10µM*[quencher]	8.1%	7.4%	2.1%	?
Cc1cc(N2CCC(C)CC2)nc2ccc(NC(=O)Cc3c(F)cccc3Cl)cc12	?	4.5%	1.8%	-4.6%	?
CCN(CC)c1ccc(/C=C2/C(=O)ON=C2C)cc1	-28.2%	-6.2%	7.9%	-13.3%	8.91µM*
S=C(NCCc1ccccc1)Nc1ccc(Nc2ccccc2)cc1	15.8µM*[quencher]	?	-7.3%	-2.7%	?
CCOc1ccc(S(=O)(=O)Nc2cccc(-c3ccc(N4CCC(C)CC4)nn3)c2)cc1	-17.0%	-1.5%	7.1%	-15.5%	8.4%
O=C(NC(Cc1c[nH]c2ccccc12)C(=O)Nc1ccc(OC(F)(F)F)cc1)c1cccs1 (stereo not given)	7.94µM*[quencher]	?	-2.7%	-5.8%	-3.0%
CC(=O)c1ccc(NC(=O)c2cc3sccc3n2Cc2ccc(Cl)cc2)cc1	?	10µM*	4.0%	-0.2%	-14.7%
CCC(=O)Nc1ccc(Nc2nc(C)c([N+](=O)[O-])c(Nc3ccc(NC(=O)CC)cc3)n2)cc1	-28.1%	?	8.2%	-2.6%	28.2µM*
COc1cccc2c1C(=O)C=C(C)C2=O	7.08µM*[quencher]	?	7.5%	-6.3%	7.08µM*
CCc1ccccc1NCC(=O)Nc1ccc(Cl)c(C(F)(F)F)c1	17.8µM*[quencher]	?	5.4%	-1.5%	-18.9%
SMILES	Tau fluor cs	Tau FP inhib	TRb-SRC2 inh	TexasRed fluor	Tau fibril ThT
Cc1cc(-c2csc(NC(=O)c3ccc(=O)[nH]c3)n2)c(C)n1Cc1ccco1	?	?	4.4%	?	3.98µM*
C[C@@H]1C(=O)O[C@H]2[C@H](O)[C@@]34[C@H]5CC(C(C)(C)C)[C@]36[C@H](OC(=O)[C@H]6O)O[C@]4(C(=O)O5)[C@@]12O (stereo not given in full)	/	/	-0.3%	-2.1%	/
CCOC(=O)c1scc(-c2ccc(C)cc2)c1S(=O)(=O)Nc1cccc(CC)c1	-24.3%	-0.4%	-7.3%	-15.8%	-14.4%
COc1ccccc1NC(=O)c1sc2ncn(Cc3ccc(C)cc3)c(=O)c2c1C	-23.1%	-0.9%	3.2%	-2.1%	-4.7%
O=C(NNc1c2ccccc2nc2ccccc12)c1ccc(O)cc1O	12.6µM*[quencher]	7.6%	7.6%	-28.8%	2.24µM*
COc1ccc(NC(=O)c2c(C)oc3ccc(O)c(CN4CCCCCC4)c23)cc1Cl	-22.5%	-0.9%	-8.5%	794µM*[quencher]	-11.2%
COC(=O)CN1C(=O)[C@@H]2[C@H](C1=O)[C@@H]1CC(C(=O)OC)=C[C@@H](C(=O)OC)C3C1=C(C(=O)[C@]3(C)NC(=O)c1ccccc1)[C@@H]2C (stereo not given in full)	/	/	3.2%	-2.0%	/
CCOC(=O)c1ccc(N2C(=O)c3[nH]nc(-c4ccccc4)c3C2c2ccc(CC)cc2)cc1 (stereo not given)	?	?	2.0%	-1.0%	-8.2%
O=C(NNc1c2ccccc2nc2ccccc12)c1cccc(O)c1	14.1µM*[quencher]	13.2%	-6.0%	-13.6%	2.82µM*
CCCn1c(=N)n(CC(=O)OCC)c2ccccc21	5.9%	-3.8%	5.5%	-6.4%	12.3%
CCOc1cc(/C=C2\C(=O)N(Cc3ccco3)C(C)=C2C(=O)OC)ccc1O	?	?	-10.3%	1.1%	28.2µM*
Cc1ccc(-c2nc(SCCOc3ccccc3C)n3[nH]c(=O)cc3n2)cc1	-5.2%	-3.9%	-0.7%	0.7%	-8.3%
COc1ccc(CCn2c(NN)nc3c2c(=O)[nH]c(=O)n3C)cc1	?	?	-6.2%	-1.6%	/
COc1ccc(-c2noc(Cn3c(=O)c4ccccc4n(CC(=O)Nc4cccc(C(F)(F)F)c4)c3=O)n2)cc1	-8.6%	11.2µM*	-10.4%	-0.2%	?
CCOc1ccc(Nc2nc3c(S(=O)(=O)c4ccc(C(C)C)cc4)nnn3c3ccsc23)cc1	?	-8.6%	-0.5%	-1.0%	7.9%
COC(=O)C1(Cc2ccccc2)C=C2C(=C(c3ccccc3)C(=O)C2C)CN1 (stereo not given)	-6.8%	-0.1%	8.9%	0.6%	-6.4%
COC(=O)c1sc(NC(=O)c2cc(-c3ccccc3)nc3ccccc23)c(C#N)c1C	?	?	6.7%	0.8%	28.2µM*
O=C(Nc1cccc(Cl)c1)N1CC2CCCN2c2ccccc21 (stereo not given)	?	0.7%	-1.8%	1.9%	?
CCOCCn1ccc2c(OCC(=O)NCc3ccc(F)cc3)cccc2c1=O	-3.1%	-6.5%	-0.2%	-1.3%	1.1%
COc1ccc(CNc2ncnc3c2[nH]c2cc(OC)c(OC)cc23)cc1	10µM*[quencher]	?	-5.2%	-3.8%	?
O=C(/C=C/c1c(Cl)cccc1Cl)n1cccn1	-13.5%	?	-5.6%	-1.8%	10µM*
Cc1nccc(-c2cccc(N/N=C(\C#N)C(=O)c3ccccc3)c2)n1	?	2.7%	5.4%	-7.9%	8.91µM*
